Tgondii IFNg = T. gondii growth inhibition under IFN-gamma; Toxoplasma gondii growth in IFN-gamma-treated host cells; active compounds read low; activity change, negative = inhibition, % (concentration not given with the values); 69,000 tested, 3.8% active; in the data active = activity change below about -70%, passing the limit was not always enough;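 also: host cells are HeLa cells infected with Toxoplasma gondii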
* hit, by the source's call; ! = not confirmed by another sample. The sample as a whole holds a higher share of hits than the screen did.

SMILES	Tgondii IFNg
CC1NCCn2c(COCC(=O)N3CCCC3)cnc21 (centres undefined)	-1.1
CCOc1ccccc1NC(=O)N1CCN2C(=O)CN(C)C(=O)C2C1 (centres undefined)	4.4
O=C(Nc1ccccc1)c1cc([N+](=O)[O-])ccc1Cl	14.0
CN(C)c1nc2c(cc1C(=O)NCC1CC1)CCN(c1ccncn1)CC2	-17.0
O=C(CC1SC(=Nc2ccccc2)NC1=O)Nc1ccccc1 (centres undefined)	-18.8
Cc1nn(Cc2nc(-c3ccc(NC(=O)c4cccc(F)c4)cc3)oc2C)c(C)c1C	48.8
Clc1ccc(CCC(Cn2ccnc2)Sc2c(Cl)cccc2Cl)cc1 (centres undefined)	-85.8*
CCOc1ccccc1C(=O)NCCc1csc(-c2cccc(F)c2)n1	-90.8*
COc1cc(CN(C)Cc2sccc2C)cc(F)c1O	66.7
Cc1cccc(N2C[C@@H]3CN(c4cccnc4)C(=O)[C@@H]3C2)n1	21.4
O=C(Nc1ccccc1)OCc1cccc(COC(=O)Nc2ccccc2)c1F	-82.3*
CC1(C)C[C@@H]2C[C@@](C)(CN2c2ccnc(C(=O)NCc3cccnc3)c2)C1	-4.2
CCN(CC)CCN1CC[C@@H]2OCC[C@@]2(C(=O)N2CCOCC2)C1	-41.2
CC(C)(C)CN1CC2(CCN(C(=O)Cc3ccc(Cl)cc3)C2)C1	3.4
Cc1ccc(NC2(C(=O)N3CCC4(CC3)CNC(=O)C4)CCCC2)cc1	23.7
O=C(NCc1csc2ccc(Cl)cc12)c1cccnc1Oc1ccc(Cl)cc1	-61.5
c1csc([C@H]2C[C@H]3CCN(Cc4ccoc4)C[C@H]3O2)n1	21.1
Cc1ccc(C(C)C)c(OC(C)(C)C(=O)N2CC[C@H](O)[C@@H](O)C2)c1	-2.6
Cc1ccc(Nc2cccc3ccccc23)cc1	-119.0*
Cc1ccc(SCCC(=O)c2ccc(Cl)cc2)cc1	-10.2
Cn1ccnc1C(NC(=O)c1cn[nH]c1-c1cccc(F)c1)C1CC1 (centres undefined)	2.6
c1cc(-c2cnn3cc(-c4ccc(OCCN5CCCCC5)cc4)cnc23)ccn1	-75.4*
O[C@H]1CN(c2nccc(C3CCCC3)n2)C[C@@H]1N1CCCCC1	7.8
CCS(=O)(=O)N1CCCC2(CCCN2C(=O)CCc2ccccc2)C1 (centres undefined)	-0.8
COCC(=O)NCc1cc(=O)n2c(n1)CN(c1ncccn1)CCC2	3.0
SMILES	Tgondii IFNg
O=C(NCCc1csc(-c2ccc(F)cc2)n1)c1ccc(Br)cc1	-78.7*
CCC(=O)O[C@@]1(C(=O)CCl)[C@@H](C)C[C@H]2[C@@H]3C[C@H](F)C4=CC(=O)C=C[C@]4(C)[C@]3(F)[C@H](O)C[C@@]21C	3.4
COc1ccc(C(=O)/C=C2/c3ccccc3CC(C)(C)N2C)cc1	-63.1
CN(C)C(=O)COCC1CN(CC2CC2)Cc2nnn(C)c21 (centres undefined)	-5.0
CC1(C)CC(=O)C=C(C(=O)N2CC[C@@H](c3ccc(F)cc3)[C@H](O)C2)O1	12.1
Cc1cc(C)cc(C(=O)NCCc2csc(-c3ccc(F)cc3)n2)c1	-81.7*
CN1CC[C@@]2(C(=O)N3CCCC3)CCN(S(=O)(=O)c3ccccc3)CC[C@H]12	5.0
Cc1ccc(-c2coc(-c3ccc(NS(=O)(=O)c4ccc(F)c(Cl)c4)cc3)n2)c(C)c1	-61.3
Cc1ccc(-c2nc(C(=O)N3CCC(C)CC3)c3n2CCCCC3)cc1	-32.0
COc1cc2c(cc1OC)C(Cc1ccc(O)cc1)N(C)CC2 (centres undefined)	6.0
O=c1ccc2cc3ccoc3cc2o1	8.1
CN1CCN(C[C@H]2OC[C@H]3CCN(Cc4ccco4)C[C@H]32)CC1	-22.4
CN(CCCn1cccn1)C(=O)c1ccc(-c2ccccc2Cl)o1	0.1
CC(C)(C)[S@@](=O)N1Cc2cc(C(=O)NC3CCC3)nc(-c3cccc(Br)c3)c2[C@H]1CCO	48.4
NC(=O)N/N=C/c1ccc(Oc2ccc(F)cc2)cc1	19.1
CC(=O)Nc1cccc(C(=O)N2Cc3cnn(Cc4ccc(F)cc4)c3C2)c1	-4.8
CN(Cc1cc(C(C)(C)C)n[nH]1)C(=O)c1cccc(C#CC(C)(C)O)c1	1.0
CCn1nc(C(C)C)cc1C(=O)NCc1nonc1C	-1.0
COc1ccc(C(C)=O)cc1CSc1nc2ccc(C(F)(F)F)cc2[nH]1	-51.6
COc1ccc(C(=O)O/N=C2/C(=O)N(C)c3ccccc32)cc1	-100.2*
CN1C[C@H]2[C@@H](c3cccc(-n4cccn4)c3)N[C@](CO)(c3ccccc3)[C@H]2C1	-5.6
c1ccc(C2CN(c3ncnc4c3CCNC4)CCO2)cc1 (centres undefined)	47.1
Cc1cccn2cc(-c3ccc(NC(=O)CNC(=O)c4ccccc4)cc3)nc12	60.5
COc1cc(C(=O)OCCCN2CCCN(CCCOC(=O)c3cc(OC)c(OC)c(OC)c3)CC2)cc(OC)c1OC	-7.4
Cn1cc(CNC(Cn2ccnc2)c2ccccc2)c(-c2ccc3c(c2)OCCO3)n1 (centres undefined)	6.1
SMILES	Tgondii IFNg
CN1C(=O)CCc2cc(NS(=O)(=O)c3ccc(Br)cc3)ccc21	-95.1*
COc1ccc(S(=O)(=O)N2CCCc3ccccc32)cc1	-112.6*
Cc1nnc(-c2ccccc2-c2cccc3ccnn23)s1	-40.5
CC(=O)SC1CC2=CC(=O)CCC2(C)C2CCC3(C)C(CCC34CCC(=O)O4)C12 (centres undefined)	-24.8
Cc1ccc(OCCN(C)C)c(NC(=O)c2noc3c2CC(C(C)(C)C)CC3)c1 (centres undefined)	-73.7*
Cn1cc(N2C[C@@H]3CN(c4ccccn4)C[C@H]3C2=O)cn1	-87.1*
COc1ccc(C2c3[nH]c4ccccc4c3CCN2C(=O)c2cccc(OC)c2)cc1 (centres undefined)	-98.7*
COc1cccc(C(=O)NCCc2csc(-c3ccc(F)cc3)n2)c1	-68.3
CC1=NCCN1S(=O)(=O)c1c(C(C)C)cc(C(C)C)cc1C(C)C	15.8
COC(=O)C1=C(C)NC(C)=C(C(=O)OCCN2CCN(C(c3ccccc3)c3ccccc3)CC2)C1c1cccc([N+](=O)[O-])c1 (centres undefined)	-84.0*!
CCOC(=O)CSC1=Nc2ccccc2C2=NC(CCC(=O)NCc3cccs3)C(=O)N12 (centres undefined)	17.0
Fc1ccc(N2CCC3(CC2)CC(Oc2cccnc2)CO3)cc1 (centres undefined)	168.6
COc1cccc(CNC(=O)c2cc3c(s2)CCN3C(=O)CN(C)C)c1	-6.3
CCCS(=O)(=O)N1CCC(Cc2nnc(SC)n2C)CC1	6.3
O=C(NCCc1ccccc1)c1ccc(Nc2ccc(OCc3ccccc3)cc2)nc1	9.8
CCc1ccccc1NC(=O)c1nc(Nc2ccccc2)c2ccccc2n1	-69.1
CC(C)CCn1nc(C(=O)N2CCOCC2)c2c1CCN(C(=O)c1cc(-c3ccsc3)n[nH]1)C2	-8.1
O=C(CCn1nnc2ccccc21)Nc1nnc(-c2ccc3c(c2)OCO3)s1	-103.0*
Cc1ccsc1CN(C)c1ncnc2c1CCN(C(=O)c1cccnc1)C2	-6.5
CNC(=O)CC1CC2(CCN(S(=O)(=O)c3cccs3)CC2)c2ccccc21 (centres undefined)	-6.9
CCOc1ccc(-c2nc3c(s2)CN(S(=O)(=O)c2cccc(Cl)c2C)CC3)cc1	-65.2
O=C(c1ccc2c(c1)OCO2)N1CCCCC1	-3.9
CCN(CC)CCn1c(=O)c(Cc2ccc(OC)cc2)nc2ccccc21	-1.7
CC(C)CN1CCC2(CC1)CC1(CCN(S(=O)(=O)C3CC3)CC1)N(C)C2=O	9.2
C=CCOc1ccc(C(=O)N2CCn3nc(C)nc3C2)cc1	-13.3

From PubChem BioAssay
